Data: the supplement of paper PMC11732987, “Enantioselective OTUD7B fragment discovery through chemoproteomics screening and high-throughput optimisation” (Communications Chemistry, 2025)
A number with no mark means an inactive call.

What follows are targets tested with ClCC(=O)NC1(CCCC1)C#N (assay: log2 ratio of Biotin-Ahx-Ub-VS probe labelling (compound/DMSO); higher = less target engagement, active = hit call of the paper (q ≤ 0.05, log2 ratio ≤ -1)). Settings: compound concentration: 50uM; treatment time: 3 h.
Protocol: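 Round 2 competitive ABPP in HEK293T lysate. Compounds were tested at 50 and 200 µM for 3 h, followed by Biotin-Ahx-Ub-VS enrichment and diaPASEF LC-MS/MS. Values are the average log2 ratio (compound/DMSO) from an unpaired t-test (n=3 treated, n=26 DMSO).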

UniProt Q9H9J4, sequence (Q9H9J4 whole entry): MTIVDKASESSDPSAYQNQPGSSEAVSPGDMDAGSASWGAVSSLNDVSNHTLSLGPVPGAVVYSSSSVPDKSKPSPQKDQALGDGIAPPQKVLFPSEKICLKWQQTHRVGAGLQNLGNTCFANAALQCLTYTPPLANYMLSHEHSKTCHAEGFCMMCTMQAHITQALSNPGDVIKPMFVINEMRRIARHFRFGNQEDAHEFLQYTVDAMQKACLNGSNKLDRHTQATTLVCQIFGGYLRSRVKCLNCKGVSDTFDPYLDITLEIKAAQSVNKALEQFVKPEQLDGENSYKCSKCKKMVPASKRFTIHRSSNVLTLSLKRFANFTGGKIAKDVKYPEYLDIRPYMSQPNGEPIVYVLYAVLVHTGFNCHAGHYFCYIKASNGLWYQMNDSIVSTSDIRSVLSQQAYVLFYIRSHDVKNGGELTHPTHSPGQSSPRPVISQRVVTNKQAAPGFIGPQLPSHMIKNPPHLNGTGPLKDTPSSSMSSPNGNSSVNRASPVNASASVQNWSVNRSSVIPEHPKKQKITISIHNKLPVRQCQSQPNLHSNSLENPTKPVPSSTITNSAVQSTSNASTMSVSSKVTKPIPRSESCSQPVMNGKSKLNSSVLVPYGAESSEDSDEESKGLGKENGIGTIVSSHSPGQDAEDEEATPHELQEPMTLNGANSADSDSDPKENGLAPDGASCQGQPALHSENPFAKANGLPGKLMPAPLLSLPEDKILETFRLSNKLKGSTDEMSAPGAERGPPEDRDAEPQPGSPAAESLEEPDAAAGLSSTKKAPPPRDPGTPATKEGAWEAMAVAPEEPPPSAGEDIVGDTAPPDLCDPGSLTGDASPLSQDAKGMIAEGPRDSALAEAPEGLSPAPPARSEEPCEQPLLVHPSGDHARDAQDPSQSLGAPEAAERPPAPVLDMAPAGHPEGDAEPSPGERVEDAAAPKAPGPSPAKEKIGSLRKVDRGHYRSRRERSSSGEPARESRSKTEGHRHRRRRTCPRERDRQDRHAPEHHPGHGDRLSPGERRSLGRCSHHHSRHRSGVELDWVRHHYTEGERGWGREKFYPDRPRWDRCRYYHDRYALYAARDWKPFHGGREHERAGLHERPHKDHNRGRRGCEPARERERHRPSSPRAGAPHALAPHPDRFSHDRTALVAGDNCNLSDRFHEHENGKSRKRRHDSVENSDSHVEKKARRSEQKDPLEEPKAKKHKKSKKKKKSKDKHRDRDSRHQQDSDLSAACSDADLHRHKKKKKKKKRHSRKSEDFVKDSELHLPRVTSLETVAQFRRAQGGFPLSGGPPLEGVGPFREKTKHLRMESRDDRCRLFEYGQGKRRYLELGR
UniProt Q9P275, sequence (Q9P275 whole entry): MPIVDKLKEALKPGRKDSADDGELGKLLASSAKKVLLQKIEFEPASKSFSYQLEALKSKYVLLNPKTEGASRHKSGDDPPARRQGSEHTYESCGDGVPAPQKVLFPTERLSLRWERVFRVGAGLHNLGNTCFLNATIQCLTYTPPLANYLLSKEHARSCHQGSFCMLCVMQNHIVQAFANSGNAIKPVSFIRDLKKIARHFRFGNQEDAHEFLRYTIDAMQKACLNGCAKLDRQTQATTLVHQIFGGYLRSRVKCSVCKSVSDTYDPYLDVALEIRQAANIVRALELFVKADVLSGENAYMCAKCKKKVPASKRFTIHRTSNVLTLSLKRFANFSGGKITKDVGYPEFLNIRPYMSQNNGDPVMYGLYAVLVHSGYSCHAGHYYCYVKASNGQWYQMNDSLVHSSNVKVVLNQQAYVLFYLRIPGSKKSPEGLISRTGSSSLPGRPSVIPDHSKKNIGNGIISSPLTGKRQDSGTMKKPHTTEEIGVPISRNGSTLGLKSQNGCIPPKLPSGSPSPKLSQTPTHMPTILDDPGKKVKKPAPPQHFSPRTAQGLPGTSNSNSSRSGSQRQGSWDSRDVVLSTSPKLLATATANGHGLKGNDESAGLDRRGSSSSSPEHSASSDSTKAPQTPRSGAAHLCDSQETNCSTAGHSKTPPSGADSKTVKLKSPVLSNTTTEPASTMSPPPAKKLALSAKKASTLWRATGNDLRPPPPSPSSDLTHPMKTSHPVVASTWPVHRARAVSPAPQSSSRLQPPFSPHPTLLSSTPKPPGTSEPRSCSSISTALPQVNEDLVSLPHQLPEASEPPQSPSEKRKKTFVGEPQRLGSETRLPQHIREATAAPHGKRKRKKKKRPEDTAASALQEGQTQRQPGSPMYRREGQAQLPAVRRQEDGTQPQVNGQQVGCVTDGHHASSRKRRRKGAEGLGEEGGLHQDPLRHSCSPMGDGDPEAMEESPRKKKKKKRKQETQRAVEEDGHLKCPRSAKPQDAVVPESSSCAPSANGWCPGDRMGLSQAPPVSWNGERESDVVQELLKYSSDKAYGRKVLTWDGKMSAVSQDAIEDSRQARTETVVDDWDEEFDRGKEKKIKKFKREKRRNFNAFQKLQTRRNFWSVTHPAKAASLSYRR
UniProt Q92560, sequence (Q92560 whole entry): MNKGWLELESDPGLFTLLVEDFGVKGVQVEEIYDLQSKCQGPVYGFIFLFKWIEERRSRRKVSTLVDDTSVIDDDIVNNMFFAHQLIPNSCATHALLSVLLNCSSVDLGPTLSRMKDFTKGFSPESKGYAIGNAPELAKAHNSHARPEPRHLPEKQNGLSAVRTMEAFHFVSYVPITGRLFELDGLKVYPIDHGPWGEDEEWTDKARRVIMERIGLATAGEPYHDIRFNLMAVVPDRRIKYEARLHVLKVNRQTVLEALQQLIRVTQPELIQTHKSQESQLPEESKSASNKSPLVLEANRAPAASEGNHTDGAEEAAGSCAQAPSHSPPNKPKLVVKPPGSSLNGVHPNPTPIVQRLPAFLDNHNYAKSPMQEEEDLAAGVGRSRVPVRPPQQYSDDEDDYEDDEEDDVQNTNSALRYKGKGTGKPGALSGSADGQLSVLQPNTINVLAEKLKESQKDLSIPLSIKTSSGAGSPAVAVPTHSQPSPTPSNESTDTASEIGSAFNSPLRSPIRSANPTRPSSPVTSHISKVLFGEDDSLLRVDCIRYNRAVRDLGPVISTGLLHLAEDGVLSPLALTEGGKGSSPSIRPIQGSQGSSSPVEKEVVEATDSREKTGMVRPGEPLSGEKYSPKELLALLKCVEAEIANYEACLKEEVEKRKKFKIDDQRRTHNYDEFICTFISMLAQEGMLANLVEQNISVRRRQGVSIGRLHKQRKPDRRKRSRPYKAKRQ
UniProt Q8NB14, sequence (Q8NB14 whole entry): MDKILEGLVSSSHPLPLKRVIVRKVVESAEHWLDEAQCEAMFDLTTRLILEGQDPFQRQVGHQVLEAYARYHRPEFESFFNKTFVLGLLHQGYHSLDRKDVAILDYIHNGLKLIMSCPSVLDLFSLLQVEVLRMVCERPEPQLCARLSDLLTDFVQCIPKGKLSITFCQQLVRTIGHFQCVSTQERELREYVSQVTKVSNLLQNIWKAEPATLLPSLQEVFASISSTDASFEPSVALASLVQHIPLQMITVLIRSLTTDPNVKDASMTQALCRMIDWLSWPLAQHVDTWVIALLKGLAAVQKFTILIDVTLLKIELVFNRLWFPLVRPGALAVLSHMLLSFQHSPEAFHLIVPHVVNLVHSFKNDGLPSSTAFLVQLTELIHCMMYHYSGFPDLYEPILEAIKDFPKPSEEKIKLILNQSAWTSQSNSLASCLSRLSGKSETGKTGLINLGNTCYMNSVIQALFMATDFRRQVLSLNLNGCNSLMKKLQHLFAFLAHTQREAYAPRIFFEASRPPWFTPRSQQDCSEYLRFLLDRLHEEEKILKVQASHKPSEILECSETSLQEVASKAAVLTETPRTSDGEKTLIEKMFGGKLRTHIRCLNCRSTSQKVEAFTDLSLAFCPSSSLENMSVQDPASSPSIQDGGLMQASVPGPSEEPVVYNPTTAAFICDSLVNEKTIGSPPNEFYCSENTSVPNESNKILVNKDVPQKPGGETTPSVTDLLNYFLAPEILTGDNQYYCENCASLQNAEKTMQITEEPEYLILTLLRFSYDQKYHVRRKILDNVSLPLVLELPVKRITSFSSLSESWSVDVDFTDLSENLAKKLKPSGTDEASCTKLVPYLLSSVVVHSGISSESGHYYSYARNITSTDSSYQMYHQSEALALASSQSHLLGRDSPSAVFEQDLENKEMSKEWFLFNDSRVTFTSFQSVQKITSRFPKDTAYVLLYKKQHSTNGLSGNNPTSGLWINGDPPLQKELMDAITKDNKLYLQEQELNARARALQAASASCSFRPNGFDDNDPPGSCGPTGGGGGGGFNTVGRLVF
UniProt Q5VVQ6, sequence (Q5VVQ6 whole entry): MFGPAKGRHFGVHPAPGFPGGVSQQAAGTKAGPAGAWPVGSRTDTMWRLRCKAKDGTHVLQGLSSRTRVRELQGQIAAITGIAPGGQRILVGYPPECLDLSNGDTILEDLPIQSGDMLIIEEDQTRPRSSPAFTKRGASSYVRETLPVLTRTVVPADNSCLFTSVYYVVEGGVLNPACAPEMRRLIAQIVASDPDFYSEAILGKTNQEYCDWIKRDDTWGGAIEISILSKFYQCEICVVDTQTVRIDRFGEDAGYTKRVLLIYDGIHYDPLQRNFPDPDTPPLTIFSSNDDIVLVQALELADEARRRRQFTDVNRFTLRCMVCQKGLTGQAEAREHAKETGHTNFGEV
UniProt Q9Y5K5, sequence (Q9Y5K5 whole entry): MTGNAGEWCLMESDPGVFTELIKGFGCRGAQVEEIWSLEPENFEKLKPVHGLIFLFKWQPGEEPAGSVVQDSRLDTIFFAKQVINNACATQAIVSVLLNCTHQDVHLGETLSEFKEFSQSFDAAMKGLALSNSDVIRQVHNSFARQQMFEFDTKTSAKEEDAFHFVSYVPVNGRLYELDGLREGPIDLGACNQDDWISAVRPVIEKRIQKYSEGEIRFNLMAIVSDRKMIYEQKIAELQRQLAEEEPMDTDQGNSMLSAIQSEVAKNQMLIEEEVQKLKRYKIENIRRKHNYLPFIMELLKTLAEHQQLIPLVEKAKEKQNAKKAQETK

Row | Target | log2 ratio of Biotin-Ahx-Ub-VS probe labelling
1 | USP14 (UniProt P54578) | 0.0754
2 | USP36 (UniProt Q9P275) | -0.292
3 | USP25 (UniProt Q9UHP3) | -0.312
4 | YOD1 (UniProt Q5VVQ6) | -0.0389
5 | ALG13 (UniProt Q9NP73) | -0.154
6 | BAP1 (UniProt Q92560) | -1.04 (active)
7 | USP10 (UniProt Q14694) | -0.0318
8 | USP12 (UniProt O75317) | -0.429
9 | UniProt O00487 | 0.252
10 | FAM105A (UniProt Q9NUU6) | -0.0646
11 | PRPF8 (UniProt Q6P2Q9) | -0.0469
12 | USP38 (UniProt Q8NB14) | -0.219
13 | MINDY4 (UniProt Q4G0A6) | -0.742
14 | UCHL3 (UniProt P15374) | -0.252
15 | OTUB1 (UniProt Q96FW1) | -0.00568
16 | USP42 (UniProt Q9H9J4) | -0.155
17 | USP5 (UniProt P45974) | -0.165
18 | UCHL5 (UniProt Q9Y5K5) | -0.245
19 | UniProt Q70EL2 | -0.267
20 | USP4 (UniProt Q13107) | -0.0435

Same assay, conditions: compound concentration: 200uM; treatment time: 3 h

Row | Target | log2 ratio of Biotin-Ahx-Ub-VS probe labelling
21 | USP14 (UniProt P54578) | 0.244
22 | USP36 (UniProt Q9P275) | -0.22
23 | USP25 (UniProt Q9UHP3) | -1.01 (active)
24 | YOD1 (UniProt Q5VVQ6) | 0.0083
25 | ALG13 (UniProt Q9NP73) | 0.381
26 | BAP1 (UniProt Q92560) | -2.81 (active)
27 | USP10 (UniProt Q14694) | -0.0398
28 | USP12 (UniProt O75317) | 0.0646
29 | UniProt O00487 | 0.0206
30 | FAM105A (UniProt Q9NUU6) | 0.0452
31 | PRPF8 (UniProt Q6P2Q9) | -0.0301
32 | USP38 (UniProt Q8NB14) | -0.177
33 | MINDY4 (UniProt Q4G0A6) | 0.517
34 | UCHL3 (UniProt P15374) | -0.294
35 | OTUB1 (UniProt Q96FW1) | 0.00171
36 | USP42 (UniProt Q9H9J4) | -0.0948
37 | USP5 (UniProt P45974) | -0.145
38 | UCHL5 (UniProt Q9Y5K5) | -0.19
39 | UniProt Q70EL2 | 0.248
40 | USP4 (UniProt Q13107) | -0.588
